High-throughput results from PubChem BioAssay.
PI4K2A block = qHTS for small molecular inhibitors of PI4K2A | AID 1346378, 2018 | activity change, negative = inhibition, % at 76.9 µM | actives 0.13% (n = 420,000) | purified PI4K2A, ADP-Glo luminescence, 1 h; hits give low values | Phosphatidylinositol 4-kinase type 2-alpha (Homo sapiens), Q9BTU6; in the data active = activity change below about -50%; inconclusive = mostly about -30% to -49%;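 note: -100% = wells without enzyme as full effect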
Target sequence (Q9BTU6 whole entry, looked up): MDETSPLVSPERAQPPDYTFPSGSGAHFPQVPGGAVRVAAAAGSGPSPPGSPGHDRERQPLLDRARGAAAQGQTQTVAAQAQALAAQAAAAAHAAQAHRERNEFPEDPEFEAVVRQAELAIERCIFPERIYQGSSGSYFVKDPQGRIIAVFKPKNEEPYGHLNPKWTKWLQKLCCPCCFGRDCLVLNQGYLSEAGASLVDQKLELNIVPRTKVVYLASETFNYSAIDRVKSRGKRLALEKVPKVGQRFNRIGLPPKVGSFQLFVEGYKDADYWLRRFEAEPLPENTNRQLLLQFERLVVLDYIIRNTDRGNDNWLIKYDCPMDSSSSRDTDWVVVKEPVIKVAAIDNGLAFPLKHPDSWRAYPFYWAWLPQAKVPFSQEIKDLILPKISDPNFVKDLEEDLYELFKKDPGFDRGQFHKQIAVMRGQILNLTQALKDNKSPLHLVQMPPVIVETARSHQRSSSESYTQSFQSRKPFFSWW
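ADP-Glo luminescence measured ADP generated by PI4K2A enzyme (4 ug/mL before mixing) with 1.2 mM PI substrate (pre-mix) and 300 microM ATP (pre-mix). Tris pH7.5 buffer with MgCl2, Triton X-100; 1 h reaction at ambient temperature.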
A549 tox = Nrf2 qHTS screen for inhibitors: counterscreen for cytotoxicity; Potency, µM (titrated, usually from 46 µM), for the others: top-dose activity change, negative = cytotoxicity, usual class: inhibitors; AID 504648, 2011; actives 0.16% (n = 390,000); A549 ARE-Fluc cells, CellTiter-Fluor viability, 18-24 h; note: potency is the fitted concentration of half-maximal effect
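Cytotoxicity counterscreen: CellTiter-Fluor fluorescence was measured in A549 ARE_Fluc cells after 18-24 h of compound exposure in a concentration series. The subsequent BugLite luminescent read reports ARE-luciferase activity.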
KB-3-1 tox = qHTS assay for MDR1-selective chemotherapeutics: Primary screen using the parental adenocarcinoma cell KB-3-1. actives 1.4% (n = 400,000). KB-3-1 viability, CellTiter-Glo ATP luminescence, 72 h. Potency, µM (top dose mostly 46.1 µM), most hits filed as cytotoxic. AID 1347075, 2019; note: potency is the fitted concentration of half-maximal effect; nearly all actives have a fitted effect of over 60% in size
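Screening of KB-3-1 cells (DMEM, 10% FBS, phenol-red free) ran from lowest to highest compound concentration; after 72 h at 37 °C viability was read luminescently and curves fitted.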
Nrf2 block = Nrf2 qHTS screen for inhibitors; A549 ARE-Fluc reporter, luciferase luminescence, 18-24 h; Potency, µM (titrated, usually from 46 µM), for inactives: at the highest dose activity change, negative = inhibition, most hits filed as inhibitors; actives 2.1% (n = 360,000); AID 504444, 2011; note: potency is the fitted concentration of half-maximal effect; nearly all actives have a fitted effect of over 60% in size
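In this cell-based qHTS, ARE-driven firefly luciferase in A549 cells reports Nrf2 activity; the luminescent signal after BugLite lysis is the measured value, with a prior CellTiter-Fluor read for cell health.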
KB-V1 cytotox = qHTS assay for MDR1-selective chemotherapeutics: Primary screen using the drug-selected MDR subline cells KB-V1; KB-V1 MDR cells viability, CellTiter-Glo, 72 h; Potency, µM (titrated, usually from 46.1 µM), usual class: cytotoxic; actives 3.4% (n = 400,000); AID 1347076, 2019; note: potency is the fitted concentration of half-maximal effect; nearly all actives have a fitted effect of over 60% in size
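qHTS viability screen in drug-selected KB-V1 MDR cells: 72 h compound treatment at 37 degrees C, ATP luminescence end point.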
Giardia kill = Small Molecules that selectively kill Giardia lamblia: qHTS; activity change, % at 7.66 µM, hits read low; actives 0.15% (n = 340,000); Giardia lamblia trophozoite viability; in the data active = activity change below about -80%; inconclusive = between about -30% and that limit;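 note: parasites exposed to compound for two days anaerobically before the ATP read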
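Luminescent ATP signal served as the viability read-out, measured 15-30 min after adding ATP detection reagent to trophozoites that had been incubated with compounds for 48 hrs at 37 deg C anaerobically at 100 cells/well.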
An asterisk follows results filed as active; i = inactive; ? = inconclusive; . = no result given; ! = not confirmed by another sample. Sampled rows, rich in hits. Any-hit rate of the full collection: about 5.7%. Unless noted, calls come from the whole dose curve; as a rule, active = well fitted curve in the direction sought with a large enough effect; inconclusive = small, poorly fitted or top-dose-only effect, or another doubt; inactive = no such curve, though single readings can be large; an effect the other way counts as inactive or inconclusive. Unless noted, % is set by controls: 0 for no effect and ±100 for the full control effect.

SMILES | PI4K2A block | A549 tox | KB-3-1 tox | Nrf2 block | KB-V1 cytotox | Giardia kill
O=[N+]([O-])c1ccc(Oc2ccc(S(=O)(=O)N3CCOCC3)cc2)cc1 | 0 | -3% | i | 26µM* | i | -4
COc1ccc(-c2c(-c3cc(OC)c(OC)c(OC)c3)noc2C)cn1 | -1 | 1% | 1.6µM* | 3% | 1.6µM*! | -3
CN1CCN(C(=O)c2ccc(Oc3ccc([N+](=O)[O-])cc3)cc2)CC1 | -3 | 0% | i | -20% | ? | 1
Brc1ccc2c(ccc[n+]2CCc2ccccc2)c1 | . | . | ? | . | i | .
Cn1c(SCc2ccc(C#N)cc2)nnc1-c1ccncc1 | -3 | -3% | i | 5% | i | 3
C=CCn1cc(C(=O)NCCCOCC)c(=O)c2cc(S(=O)(=O)N(CC)CC)ccc21 | 2 | 12% | i | ? | 2.9µM* | 18
CCN(c1ccccc1)S(=O)(=O)c1ccc(Cl)c(NC(=O)CSc2ncn[nH]2)c1 | 1 | 26% | i | -17% | 23µM* | -20
COc1cccc(/C=C/C(=O)c2ccc3c(c2)OCO3)c1OC | 2 | 2% | ? | -11% | 23µM* | -19
O=C(CNC(=O)c1ccc(-c2ccccc2)cc1)OC(C(=O)Nc1cc(C(F)(F)F)ccc1Cl)c1ccccc1 (stereo not given) | . | 4% | . | -6% | . | .
CN(Cc1ccccc1)Cc1nc2c(c(=O)n(C)c(=O)n2C)n1Cc1ccc(F)cc1 | -10 | -3% | i | -5% | 9.2µM* | 6
C=Cc1cc(F)c(S(=O)(=O)N2CCN(S(=O)(=O)c3ccc4c(c3)OCCO4)CC2)cc1F | . | 1% | . | -20% | . | .
COC(=O)c1ccc(CNC(=O)c2ccc(S(=O)(=O)N3CCCC(C)C3)cc2)cc1 (stereo not given) | 3 | 1% | i | -7% | 16µM* | 7
COc1cccc(C(=O)Nc2ccc(C(=O)O)cc2)c1 | -64* | 0% | i | 11% | i | -16
CCOC(=O)c1sc2nc(CC(=O)OC)nc(NCc3ccc(Cl)cc3)c2c1C | 4 | -8% | i | . | ? | 2
Cn1ccc(C(=O)N/N=C/c2c[nH]c3ccccc23)n1 | -1 | 10% | 18µM* | ? | i | -14
Cc1ccc(C)c(N2CCN(C(=O)C3CCCN(c4ncnc5c4nc4n5CCCCC4)C3)CC2)c1 (stereo not given) | 0 | -18% | ? | 15µM* | ? | -12
Cc1nc2c(sc3nc4c(cc32)COC(C)(C)C4)c(=O)n1CC(=O)NCc1ccco1 | -6 | -6% | 5.2µM* | . | ? | 1
CC(C)(C)c1ccc(-c2nnc(SCC(=O)c3ccc4ccccc4c3)n2-c2ccc(Cl)cc2)cc1 | 0 | . | . | . | . | .
O=C(c1ccc2c(=O)n(CC3CCCO3)c(=S)[nH]c2c1)N1CCN(C(=O)c2ccco2)CC1 (stereo not given) | . | 9% | . | -1% | . | -4
O=C1C(Cc2ccc(Br)cc2)SC(=Nc2ccccc2)N1c1ccccc1 (stereo not given) | -3 | 19% | ? | ? | 21µM* | 21
COC(=O)c1ccccc1NC(=O)c1noc2c1CSc1ccccc1-2 | -8 | 10% | . | -20% | . | .
Cc1ccc(OCCCN2CCC(C(O)(c3ccccc3)c3ccccc3)CC2)cc1 | -2 | . | ? | . | 21µM* | .
CS(=O)(=O)N(CC(=O)NCCSC1CCCCC1)c1ccc2c(c1)OCO2 | -7 | 2% | i | . | 18µM* | 16
COc1ccc(/C=C2\CC3(OC(=O)C4CCCC4)CCCN2C3)cc1 (stereo not given) | 1 | . | . | . | . | .
Cc1ccc(/C=C2\SC(=S)N(CCC(=O)NNC(=O)c3ccccc3O)C2=O)cc1 | 2 | -15% | i | ? | i | 3
SMILES | PI4K2A block | A549 tox | KB-3-1 tox | Nrf2 block | KB-V1 cytotox | Giardia kill
O=S1(=O)CCN2C(=N1)Sc1c2ccc2c1CCCC2 | -1 | 1% | i | 9% | 4.6µM* | -18
C[n+]1c(/C=C/c2ccnc3ccccc23)cc(/C=C/c2ccnc3ccccc23)c2ccccc21 | . | . | i | . | i | .
CCOC(=O)c1c(S(=O)(=O)NCC(=O)N(C)Cc2ccccc2)c(C)n(C)c1C | 0 | 1% | i | . | i | .
CCN(CC)c1ccc(-c2nnc(SCC(=O)NCc3ccco3)n2C)cc1 | . | . | i | . | i | .
C/C(=N\NC(=O)c1ccc(Cl)c(Cl)c1)c1ccc(Br)s1 | 2 | -11% | ? | 7.3µM* | ? | 27
Cc1ccccc1C1CCC2(CC1)CCN(CC[C@@H](O)c1ccccc1)C2=O (stereo not given in full) | -3 | . | . | . | . | .
O=C(/C=C/c1ccc2c(c1)OCO2)Nc1cccc([S+](=O)([O-])Nc2ccccc2F)c1 | . | . | i | . | i | .
Cc1ccc(-c2nnc3c(C(F)(F)F)nc4ccccc4n23)cc1 | 4 | ? | ? | 23µM* | 21µM* | -3
Cc1nn(C)c(C(=O)Nc2ccc(S(=O)(=O)NC34CC5CC(CC(C5)C3)C4)cc2)c1Br | 3 | ? | i | 15µM* | i | -1
Cc1ccc(C(=O)OCC(=O)N(C)c2ccccc2)c(C)c1 | 4 | 0% | i | 4% | i | 1
CCN(CC)S(=O)(=O)c1nnc(NC(=O)COc2ccc(Cl)cc2)s1 | 3 | 0% | i | 4.1µM* | i | .
Cc1c(C(=O)NCCSCc2ccc(Cl)cc2Cl)cccc1[N+](=O)[O-] | -10 | -12% | ? | ? | 26µM* | -1
